# Measurements as given in PubChem BioAssay AID1159580 (chemical genetic matrix, 2015).
# Screen size: about 5,500 compounds; about 2,000 (36%) were called active. Not shown: some 18% with an inconclusive outcome. This is one part of the list. A number with no mark means an inactive call. Rule as the data show it: active = normalized growth mostly below about 0.91 (no sharp cut-off); inconclusive = no clear call, values can overlap the other calls; inactive = mostly above about 0.92.
# Experiment: chemical genetic growth profiling, strain panel (AID 1159580);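 also: tested at 20 µM; growth read once vehicle control cultures reached saturation at 30 °C; 1 = growth at the plate median or of vehicle wells; lower values mean less growth of the strain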
# Settings: S. cerevisiae deletion strains, growth OD
compound,measurement,setting,value
COC(=O)COc1cc(Cl)c(Cl)cc1Cl,normalized growth,"locus YJR075W, strain HOC1, active compounds read low",0.952
same,normalized growth,"locus YKL009W, strain mrt4, active compounds read low",0.995
same,normalized growth,"locus YKL068W, active compounds read low",0.955
same,normalized growth,"locus YKL085W, strain MDH1 (second series), active compounds read low",0.949
same,normalized growth,"locus YKL085W, strain MDH1, active compounds read low",0.949
same,normalized growth,"locus YKL160W, strain elf1, active compounds read low",1
same,normalized growth,"locus YKL190W, strain CNB1, active compounds read low",0.971
same,normalized growth,"locus YKR001C, strain vps1, active compounds read low",0.916
same,normalized growth,"locus YKR026C, strain gcn3, active compounds read low",0.992
same,normalized growth,"locus YKR091W, strain srl3, active compounds read low",0.993
same,normalized growth,"locus YLL001W, strain dnm1, active compounds read low",0.99
same,normalized growth,"locus YLL026W, active compounds read low",0.993
same,normalized growth,"locus YLL041C, strain sdh2, active compounds read low",1
same,normalized growth,"locus YLR027C, strain aat2, active compounds read low",0.991
same,normalized growth,"locus YLR039C, strain RIC1, active compounds read low",0.613 (active)
same,normalized growth,"locus YLR058C, strain SHM2, active compounds read low",0.979
same,normalized growth,"locus YLR102C, strain apc9, active compounds read low",0.957
same,normalized growth,"locus YLR113W, strain HOG1, active compounds read low",0.879
same,normalized growth,"locus YLR221C, strain rsa3, active compounds read low",0.987
same,normalized growth,"locus YLR258W, strain gsy2, active compounds read low",0.994
same,normalized growth,"locus YLR262C, strain YPT6 (second series), active compounds read low",0.863
same,normalized growth,"locus YLR262C, strain YPT6, active compounds read low",0.662
same,normalized growth,"locus YLR268W, strain sec22, active compounds read low",0.955
same,normalized growth,"locus YLR320W, strain mms22, active compounds read low",1.01
same,normalized growth,"locus YLR330W, strain CHS5, active compounds read low",0.975
same,normalized growth,"locus YLR342W, strain FKS1 (second series), active compounds read low",1.04
same,normalized growth,"locus YLR342W, strain FKS1, active compounds read low",0.997
same,normalized growth,"locus YLR357W, strain rsc2, active compounds read low",0.895
same,normalized growth,"locus YLR370C, strain arc18, active compounds read low",1
same,normalized growth,"locus YLR371W, strain rom2, active compounds read low",0.986
same,normalized growth,"locus YLR384C, strain iki3, active compounds read low",1.01
same,normalized growth,"locus YLR418C, strain cdc73, active compounds read low",0.859
same,normalized growth,"locus YML016C, strain PPZ1, active compounds read low",0.966
same,normalized growth,"locus YML032C, strain rad52, active compounds read low",0.988
same,normalized growth,"locus YML120C, strain ndi1, active compounds read low",0.995
same,normalized growth,"locus YML124C, strain tub3, active compounds read low",0.96
same,normalized growth,"locus YMR058W, strain fet3, active compounds read low",1
same,normalized growth,"locus YMR078C, strain ctf18, active compounds read low",0.97
same,normalized growth,"locus YMR125W, strain sto1, active compounds read low",1
same,normalized growth,"locus YMR129W, active compounds read low",0.978
same,normalized growth,"locus YMR205C, strain PFK2, active compounds read low",1.02
same,normalized growth,"locus YMR223W, strain ubp8, active compounds read low",0.978
same,normalized growth,"locus YMR231W, strain pep5, active compounds read low",0.989
same,normalized growth,"locus YMR263W, strain SAP30, active compounds read low",0.985
same,normalized growth,"locus YMR307W, strain GAS1, active compounds read low",1.06
same,normalized growth,"locus YNL067W, strain RPL9B, active compounds read low",0.967
